Laboratory results from PubChem BioAssay (NCI).
About 83,000 compounds went through this panel and 20% of them were active in at least one assay; those are over-represented in the sample as a whole.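 Negative percent growth values reflect cell death: -40 means 40% of the cells present at the start died, and -100 means all died.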 Unmarked numbers belong to inactive results. Active and inactive are the calls of the source. The calls were made as follows: active = growth percent below 10; inactive = the rest.

How the values were obtained:
Assay in all cases: NCI-60 one-dose screen, 48 h (100 = growth as untreated, 0 = no growth, -100 = all killed)
Settings in all cases: 10 µM unless noted
[1] = system: NCI-H23 lung
[2] = system: NCI-H226 lung
[3] = system: NCI-H322M lung
[4] = system: HOP-62 NSCLC
[5] = system: NCI-H460 lung
[6] = system: HOP-92 NSCLC
[7] = system: NCI-H522 lung
[8] = system: A549/ATCC NSCLC
[9] = system: 786-0 renal
[10] = system: COLO 205 colon
[11] = system: DU-145 prostate
[12] = system: K-562 leukemia
[13] = system: MALME-3M melanoma
[14] = system: MDA-MB-231 breast
[15] = system: RXF 393 renal
[16] = system: SF-268 CNS
[17] = system: SF-295 CNS
[18] = system: SF-539 CNS
[19] = system: UACC-257 melanoma
[20] = system: M14 melanoma

In the case of `COCOc1ccc2c(=O)c(C)c(C(=O)N[C@@H](Cc3ccccc3)C(O)C(=O)NCCc3ccc(OC)cc3)oc2c1` (some centres undefined), the growth [1] is reported as 109%, the growth [2] is reported as 110% and the growth [3] is reported as 103%. It also gave a growth [4] of 106%, a growth [5] of 133% and a growth [6] of 117%. It also gave a growth [7] of 98.4%, a growth [8] of 100% and a growth [9] of 106%. It also gave a growth [10] of 139%, a growth [11] of 106% and a growth [12] of 84.1%. The growth [13] was 111%, the growth [14] was 99% and the growth [15] was 99.1%. The growth [16] was 120%, the growth [17] was 107% and the growth [18] was 109%. For the same compound, the growth [19] was 116% and the growth [20] was 118%.

`COc1ccc(N2N=C(c3ccc4c(c3)OCO4)CC2c2cccc(NC(=O)CCCNS(=O)(=O)c3ccc(F)cc3)c2)cc1` (centres undefined) showed a growth [1] of 73.7%, a growth [2] of 67.2% and a growth [3] of 76.1%. The growth [4] was 82.4%, the growth [5] was 50.6% and the growth [6] was 90.4%. For the same compound, the growth [7] was -7.84% (active), the growth [8] was 49.1% and the growth [9] was 62.5%. The growth [10] was 65.3%, the growth [11] was 80.3% and the growth [12] was 35.5%. The growth [13] was 77.6%, the growth [14] was 50.2% and the growth [15] was 66.9%. For the same compound, the growth [16] was 52.8%, the growth [17] was 49.2% and the growth [18] was 74.9%. The growth [19] was 75.7% and the growth [20] was 49.5%.

Compound `CCCCSc1nc(NCCc2c[nH]c3ccccc23)c(C#N)c(-c2ccc(OC)cc2)n1` has a growth [1] of 48.3%, a growth [2] of 60.9% and a growth [3] of 87.4%. For the same compound, the growth [4] was 57%, the growth [5] was 33.4% and the growth [6] was 47.3%. The growth [7] was 57.7%, the growth [8] was 61.3% and the growth [9] was 54.8%. It also gave a growth [10] of 74.6%, a growth [11] of 68.4% and a growth [12] of 22.4%. The growth [13] was 93.4%, the growth [14] was 36.9% and the growth [15] was -2.63% (active). It also gave a growth [16] of 56%, a growth [17] of 43.4% and a growth [18] of 54.4%. It also gave a growth [19] of 94.8% and a growth [20] of 70.1%.

With `CC(=O)Nc1ccc(-n2cnc3ccc(-c4ccc(O)cc4)cc32)cc1` the growth [1] was 41.3%, the growth [2] was 52.5% and the growth [3] was 44%. The growth [4] was 53%, the growth [5] was 38.7% and the growth [6] was 66%. It also gave a growth [7] of 54%, a growth [8] of 44% and a growth [9] of 48.5%. It also gave a growth [10] of 123%, a growth [11] of 44.7% and a growth [12] of 56.6%. The growth [13] was 50.3%, the growth [14] was 70.4% and the growth [15] was 10.9%. For the same compound, the growth [16] was 36.3%, the growth [17] was 56% and the growth [18] was 34.2%. The growth [19] was 67.3% and the growth [20] was 48.7%.

With `CCOP(=O)(OCCCl)c1nc(-c2ccc(C)cc2)oc1NCc1ccccc1` (centres undefined) the growth [1] was 75.3%, the growth [2] was 88% and the growth [3] was 84.6%. The growth [4] was 93.9%, the growth [5] was 73.2% and the growth [6] was 75.5%. For the same compound, the growth [7] was 69.1%, the growth [8] was 66.5% and the growth [9] was 81.9%. It also gave a growth [10] of 83.5%, a growth [11] of 96% and a growth [12] of 50.3%. It also gave a growth [13] of 102%, a growth [14] of 65.1% and a growth [15] of 84.4%. The growth [16] was 73.7%, the growth [17] was 79.9% and the growth [18] was 87.2%. It also gave a growth [19] of 92.6% and a growth [20] of 86.3%.

For `O=C(COc1ccc(NC(=O)Nc2ccccc2)cc1)N=Nc1c(O)[nH]c2ccc([N+](=O)[O-])cc12`, the growth [1] was 10.5%, the growth [2] was 18.6% and the growth [3] was 37.7%. For the same compound, the growth [4] was 24.5%, the growth [5] was 49.1% and the growth [6] was -72.4% (active). The growth [7] was -48% (active), the growth [8] was 101% and the growth [9] was 16.7%. For the same compound, the growth [10] was -29.9% (active), the growth [11] was 33.9% and the growth [12] was 10.5%. For the same compound, the growth [13] was -62.7% (active), the growth [14] was -42.3% (active) and the growth [15] was 33.5%. The growth [16] was 46.7%, the growth [17] was 70.3% and the growth [18] was -70.5% (active). For the same compound, the growth [19] was 27.3% and the growth [20] was 8.59% (active).

With `Cc1ccc([C@H]2C(C(=O)c3ccc(Cl)cc3)C3(N[C@@H]2c2ccccc2)C(=O)Nc2ccc(Br)cc23)cc1` (some centres undefined) the growth [1] was 61.4%, the growth [2] was 66.7% and the growth [3] was 69.1%. The growth [4] was 69.9%, the growth [5] was 55.6% and the growth [6] was 21.9%. It also gave a growth [7] of 46.5%, a growth [8] of 38.4% and a growth [9] of 45.8%. The growth [10] was 49.3%, the growth [11] was 82.5% and the growth [12] was 26.6%. For the same compound, the growth [13] was 92.2%, the growth [14] was 49.7% and the growth [15] was 33.6%. For the same compound, the growth [16] was 100%, the growth [17] was 52.4% and the growth [18] was 79.7%. It also gave a growth [19] of 71.6% and a growth [20] of 44.3%.

With `O=C(c1ccc(Cl)cc1)c1ccc(OCCCN2CCN(c3ccncc3)CC2)cc1` the growth [1] was 38.4%, the growth [2] was 49.4% and the growth [3] was 82.1%. For the same compound, the growth [4] was 38.7%, the growth [5] was 48.6% and the growth [6] was 14.9%. The growth [7] was 52.6%, the growth [8] was 55.5% and the growth [9] was 33.5%. For the same compound, the growth [10] was -49.7% (active), the growth [11] was 62.1% and the growth [12] was 1.45% (active). The growth [13] was -54.1% (active), the growth [14] was 17.2% and the growth [15] was 32.8%. It also gave a growth [16] of 73.2%, a growth [17] of 17.6% and a growth [18] of 16.7%. For the same compound, the growth [19] was 42.4% and the growth [20] was -36.2% (active).

`CC(=O)OC[C@@]1(C)C2CC[C@]3(C)C(CC=C4C5CC(C)(C)CC[C@]5(C(=O)Nc5ccc(C)cc5)CC[C@]43C)[C@@]2(C)C[C@@H](OC(C)=O)[C@@H]1OC(C)=O` (some centres undefined) was tested, and the growth [1] was 49.3%, the growth [2] was 50.6% and the growth [3] was 72.8%. For the same compound, the growth [4] was 44.4%, the growth [5] was 13.5% and the growth [6] was 55.8%. For the same compound, the growth [7] was 48.9%, the growth [8] was 41.4% and the growth [9] was 57.1%. It also gave a growth [10] of 48.8%, a growth [11] of 49% and a growth [12] of 21.6%. It also gave a growth [13] of 60.6%, a growth [14] of 66.1% and a growth [15] of 82.2%. For the same compound, the growth [16] was 57.4%, the growth [17] was 31.2% and the growth [18] was 43.1%. It also gave a growth [19] of 23.9% and a growth [20] of 51.9%.

In the case of `C/C(=N\N=C1/C(=O)Nc2ccc(Cl)cc21)c1ccc2c(c1)Nc1ccccc1S2`, the growth [1] is reported as -28.2% (active), the growth [2] is reported as 31.3% and the growth [3] is reported as 28.3%. For the same compound, the growth [4] was 19.3%, the growth [5] was -21.9% (active) and the growth [6] was -10.5% (active). For the same compound, the growth [7] was -34% (active), the growth [8] was -6.39% (active) and the growth [9] was -70% (active). For the same compound, the growth [10] was -41.7% (active), the growth [11] was -56.3% (active) and the growth [12] was 10%. For the same compound, the growth [13] was -19.6% (active), the growth [14] was -2.47% (active) and the growth [15] was -11.5% (active). The growth [16] was 35.7%, the growth [17] was -27.4% (active) and the growth [18] was 3.26% (active). The growth [19] was 10.1% and the growth [20] was -20.8% (active).

For `C=C1CC[C@@H]2[C@]3(C)COC(c4ccccc4)O[C@@H]3CC[C@@]2(C)[C@@H]1C/C=C1/C(=O)OCC1OC(C)=O` (some centres undefined), the growth [1] was -18.5% (active), the growth [2] was -79.8% (active) and the growth [3] was 62.1%. For the same compound, the growth [4] was -27.7% (active), the growth [5] was 15.1% and the growth [6] was -36.3% (active). For the same compound, the growth [7] was -90.2% (active), the growth [8] was 9.46% (active) and the growth [9] was -95.6% (active). For the same compound, the growth [10] was -76.4% (active), the growth [11] was 22.5% and the growth [12] was -39.6% (active). The growth [13] was -54.8% (active), the growth [14] was -83.1% (active) and the growth [15] was -87.7% (active). The growth [16] was 35.1%, the growth [17] was -4.5% (active) and the growth [18] was -100% (active). The growth [19] was -49.6% (active) and the growth [20] was -86.9% (active).

`COc1ccc(CCC2c3c(cc4c(c3OC)OCO4)CCN2C)cc1` (centres undefined) was tested, and the growth [1] was -48.6% (active), the growth [2] was -59.3% (active) and the growth [3] was 0.952% (active). The growth [4] was -30.2% (active), the growth [5] was -89.7% (active) and the growth [6] was -30% (active). For the same compound, the growth [7] was -81% (active), the growth [8] was 9.85% (active) and the growth [9] was -67.1% (active). The growth [10] was -73.1% (active), the growth [11] was 5.2% (active) and the growth [12] was 3.01% (active). For the same compound, the growth [13] was -98.4% (active), the growth [14] was -80.8% (active) and the growth [15] was -35% (active). For the same compound, the growth [16] was 10.2%, the growth [17] was -65.2% (active) and the growth [18] was -99.9% (active). The growth [19] was -65.7% (active).

In the case of `CC(C)Sc1nc(NCCc2c[nH]c3ccccc23)c(C#N)c(-c2ccc(F)cc2)n1`, the growth [1] is reported as 46.2%, the growth [2] is reported as 54.5% and the growth [3] is reported as 85.2%. For the same compound, the growth [4] was 51.9%, the growth [5] was 5.26% (active) and the growth [6] was 20.1%. For the same compound, the growth [7] was 39.8%, the growth [8] was 51.4% and the growth [9] was 14.4%. For the same compound, the growth [10] was 28.9%, the growth [11] was 40.6% and the growth [12] was 9.31% (active). The growth [13] was 80.6%, the growth [14] was 11.2% and the growth [15] was -3.65% (active). For the same compound, the growth [16] was 45.1%, the growth [17] was 49.4% and the growth [18] was 40.1%. The growth [19] was 90.2% and the growth [20] was 46.8%.

In the case of `O=c1[nH]c2ccccc2cc1CSc1nccc(-c2ccc3ccccc3c2)n1`, the growth [1] is reported as 77.8%, the growth [2] is reported as 70.4% and the growth [3] is reported as 96%. The growth [4] was 71.5%, the growth [5] was 77% and the growth [6] was 68.5%. For the same compound, the growth [7] was 49.6%, the growth [8] was 56.8% and the growth [9] was 78.3%. It also gave a growth [10] of 83.3%, a growth [11] of 81% and a growth [12] of 10.1%. The growth [13] was 86.3%, the growth [14] was 58.2% and the growth [15] was 59.1%. The growth [16] was 85.4%, the growth [17] was 70.8% and the growth [18] was 71.2%. It also gave a growth [19] of 99.3% and a growth [20] of 56.1%.
